Laboratory results: PubChem BioAssay AID624202 (National Center for Advancing Translational Sciences (NCATS), 2012)
About 4,000 (1.1%) of roughly 380,000 compounds were called active. Inconclusive results (about 3%) are left out. What follows is part of a selection rich in actives, with near analogues and random picks from the rest. Unmarked numbers belong to inactive results. The call rests on the fitted dose curve; in most records, active means well fitted activation curve with a large enough effect; inconclusive means small, poorly fitted or top-dose-only effect; inactive means no such curve, though single readings can be large or run the other way.

test: qHTS Assay to Identify Small Molecule Activators of BRCA1 Expression; conditions: MCF7-BRCA1-FFLuc reporter, luminescence, 48 h; series mostly up to 46.1 µM; activation: at the top concentration; further: nearly all actives have a fitted effect of over 80% in size
Outline: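 MCF7 cells carrying a BRCA1-firefly luciferase reporter (2000 cells/well, phenol-red free MEM) were attached for 2 h at 37 °C, then given compounds for 48 h. Luminescence was read 15 min after luciferase reagent; activity normalized to genistein (10 microM) and DMSO.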
Potency means the concentration at half of the fitted maximal effect.

First: O=C(c1ccc2c(=O)n(Cc3ccco3)c(=S)[nH]c2c1)N1CCCC1
Second: Cc1ccc(C)c(CN2C(=O)c3ccccc3S(=O)c3ccc(C(=O)N4CCOCC4)cc32)c1 (stereo unspecified)
The “activation” value of the first is lower: -11.9% for the first, -8.36% for the second.

Compared with O=C(Nc1cccc2cccnc12)c1cccc2c(Br)cccc12, O=S(=O)(NCCOc1cccc2cccnc12)c1ccc(F)cc1 is higher in “activation” value: -31.4% for the first, 9% for the second.

Compared with Brc1cccc(-c2nnn3c2nc(NC2CCCCC2)c2ccccc23)c1, O=C(NC1CCCCC1)c1ccc2c(c1)N(Cc1ccc(Cl)cc1)C(=O)c1ccccc1S2=O (stereo unspecified) is lower in “activation” value: -3.57% for the first, -29.4% for the second.

Going from COc1ccc(-c2nc3ccccc3o2)cc1NC(=O)c1cc([N+](=O)[O-])ccc1N1CCOCC1 to COc1cc(C(=O)Nc2ccc(-n3c(C)nc4ccccc4c3=O)cc2)cc(OC)c1OC, the “activation” value falls from 11.7% to 4.37%.

Going from CC(=O)Nc1cccc(-c2cc(NC(C)=O)c3ncc(-c4ccccc4)n3c2)c1 to CCS(=O)(=O)Nc1cccc(-c2cc(-c3ccccc3)c3cc(C)ccc3n2)c1, the “activation” value falls from -10.9% to -71.4%.

Compared with Cc1c(C)c(C)c(S(=O)(=O)NCCc2ccccn2)c(C)c1C, COc1cncc(-c2cnc3sc(NCCc4ccccn4)nn23)c1 is lower in “activation” value: -0.0453% for the first, -32.3% for the second.

Compared with CN(Cc1ccccc1)c1ncnc2onc(-c3ccc(F)cc3)c12, O=C(Nc1c(-c2ccc(F)cc2)nc2ccccn12)c1cccc(F)c1 is lower in “activation” value: -18.2% for the first, -21.3% for the second.

Compared with O=C(CC(c1ccccc1)c1ccccc1)NCC(O)c1ccc([N+](=O)[O-])cc1 (stereo unspecified), CC(=O)c1ccc(NC(=O)COc2ccccc2-c2nc(-c3ccccc3)no2)cc1 is higher in “activation” value: -36.3% for the first, 0% for the second.

Going from CCCCOC(=O)Nc1nnc(CC(=O)NCc2ccccc2)s1 to C/C(Cc1ccccc1)=N\NC(=O)CNC(=O)c1ccc2c(c1)OCCO2, the “activation” value rises from -16.7% to 21.3%.

Compared with COc1ccc2cc(CNc3ccc(OC)c(OC)c3)c(=O)n(CC(=O)Nc3ccccc3F)c2c1, COc1cc(C(=O)Nc2ccc(OCc3cc(=O)n4cc(C)sc4n3)cc2)cc(OC)c1OC is lower in “activation” value: 6.1% for the first, 5.16% for the second.

Compared with COc1cc2nc(N3CCCN(C)CC3)nc(NC(C)C)c2cc1OC, COc1cc2c(=O)c(S(=O)(=O)c3ccc(C(C)C)cc3)cn(Cc3ccccc3C)c2cc1OC is lower in “activation” value: 4.14% for the first, -43.2% for the second.

Compared with COc1cccc(CNC(=O)C(NS(=O)(=O)c2ccc3nc(C)sc3c2)C(C)C)c1 (stereo unspecified), CCOC(=O)c1cccc(NS(=O)(=O)c2cn(C)c(C)n2)c1 is lower in “activation” value: 11.8% for the first, -4.82% for the second.

Going from NS(=O)(=O)c1ccc(NC(=S)N2CCCC2)cc1 to CCC(C)c1ccc(NC(=O)COC(=O)C2CCCC2)cc1 (stereo unspecified), the “activation” value rises from -14.7% to 63.6%.

First: CCN(C(=O)Cn1cnc2sc(C)c(S(=O)(=O)N3CCN(c4ncccn4)CC3)c2c1=O)c1ccccc1F
Second: CCOC(=O)c1c(C)[nH]c(C)c1S(=O)(=O)N1CCCC(C(=O)NCc2ccccc2Cl)C1 (stereo unspecified)
The “activation” value of the first is higher: 6.29% for the first, -3.4% for the second.

Going from CCOC(=O)c1c(-c2ccc(OC)cc2)oc2ccc(OCc3ccc(C(=O)OC)cc3)cc12 to COc1ccc(C2=NN(C(=O)CSc3nc(=O)n4ccc(C)cc4n3)C(c3ccc(C)cc3)C2)cc1 (stereo unspecified), the “activation” value falls from 11.6% to -15.3%.

First: COc1ccc(-c2ocnc2C(=O)Nc2ccc3c(c2)CCC3)cc1
Second: COc1ccc(NC(=O)CCNS(=O)(=O)c2ccc3c(c2)CCCC(=O)N3)cc1Cl
The “activation” value of the first is higher: 43% for the first, 0% for the second.

Compared with Cc1ccc(N2CC(C(=O)Nc3ccc(N(C)C)cc3)CC2=O)cc1Cl (stereo unspecified), Cc1ccc(C)c(NC(=S)NNC(=S)Nc2ccc(C(C)C)cc2)c1 is lower in “activation” value: 0.738% for the first, -7.76% for the second.

Compared with O=C(Nc1ccc(F)cc1F)c1cnn(-c2ccc(F)cc2)c1-n1cccc1, O=C(Nc1ccc(F)cc1F)c1ccc2c(=O)n3c(nc2c1)CCCCC3 is higher in “activation” value: -12.7% for the first, 4.14% for the second.

Compared with CC(C)CC(=O)Nc1ccc(Cc2ccncc2)cc1, CCc1ccc(NC(=O)N[C@H](C(=O)O)C(C)CC)cc1 (stereo partly specified) is higher in “activation” value: -0.517% for the first, 0% for the second.

Compared with Cc1ccccc1Nc1nn2c(=O)c3ccc(C(=O)NCCc4ccc(Cl)cc4)cc3nc2s1, O=c1cc2nc(-c3ccccc3)nc(SCCOc3ccc(Cl)cc3)n2[nH]1 is higher in “activation” value: 1.1% for the first, 11.2% for the second.

Going from CN(N=O)c1ccc(C=C2c3ccccc3-c3ccccc32)cc1 to CN(C)c1ccc(C=Nc2ccc(/C=C/c3ccnc4ccccc34)cc2)cc1, the “activation” value rises from -55.1% to 8.08%.

Compared with COc1ccc(S(=O)(=O)NCCSc2nnnn2-c2ccccc2)cc1, COc1ccc(C2CC(c3ccccc3)=NN2C(=O)c2ccc(Cl)c([N+](=O)[O-])c2)cc1 (stereo unspecified) is lower in “activation” value: -7.8% for the first, -88.3% for the second.

First: CCCNC(=O)CCc1c(C)nc2c(c(C)nn2-c2ccc(C)cc2)c1C
Second: CCc1nc2c(cnn2-c2ccc(C)cc2)c(=O)n1-c1ccc(C)cc1
The “activation” value of the first is higher: -11.4% for the first, -12.1% for the second.

First: COc1ccccc1CNC(=O)CCn1c(=O)c2ccccc2n(CC(=O)Nc2cccc(Cl)c2)c1=O
Second: Cc1ccccc1NC(=O)Cn1c(=O)n(CC2CCC(C(=O)NCCc3ccccc3)CC2)c(=O)c2ccccc21 (stereo unspecified)
The “activation” value of the first is lower: 0% for the first, 0.607% for the second.

Going from COc1cc(/C=C2\Oc3ccc(C#Cc4ccc(O)cc4)cc3C2=O)cc(OC)c1 to COc1cc(OC)cc(-c2nc3nc(C)c(CCC(=O)Nc4ccccc4)c(C)n3n2)c1, the “activation” value rises from -68% to 6.37%.

First: O=C1Oc2ccccc2C(=O)/C1=C/c1ccccc1O
Second: O=C1N(Cc2ccccc2)c2ccc(Cl)cc2C1(O)c1c[nH]c2ccccc12 (stereo unspecified)
The “activation” value of the first is lower: -43.4% for the first, -30.5% for the second.

Going from Cc1ccc(-c2cc(-c3coc4ccccc4c3=O)c3c(n2)-c2cc(Cl)ccc2OC3)cc1 to Cc1ccc(S(=O)(=O)c2c(Nc3cccc(Cl)c3)sc(C(=O)c3ccc4c(c3)OCO4)c2N)cc1, the “activation” value falls from 5.07% to -20.3%.

Going from CN(C)CCCn1c(-c2ccc(Cl)cc2)csc1=Nc1ccccc1 to N#Cc1ccccc1NC(=O)c1cccc(COc2ccc(Cl)cc2Cl)c1, the “activation” value rises from -56.6% to -15.9%.

Compared with CCOc1cccc(OCCCOc2cccc3cccnc23)c1, CCCCCCCNc1ccc(/C=C/c2ccnc3ccccc23)cc1 is lower in “activation” value: 24.7% for the first, -60.9% for the second.

First: CC1(C)CC(=O)C=C(c2ccc(COC(=O)c3cc(F)cc(F)c3)cc2)C1=O
Second: CC1(C)CC(=O)C=C(c2ccccc2CO)C1=O
The “activation” value of the first is lower: -11.8% for the first, 14.4% for the second.

Going from CC1=Nc2cc(C(=O)N3CCC(C)CC3)ccc2Sc2ccc(Cl)cc21 to O=C(NCc1ccc(Cl)cc1)C1CCN(S(=O)(=O)c2cccs2)CC1, the “activation” value rises from -35.4% to -3.74%.

First: Oc1ccc(Cl)cc1C1C=C(c2ccc3c(c2)OCO3)NC(c2ccc(F)c(Br)c2)N1 (stereo unspecified)
Second: C/C(=N/NC(=S)Nc1ccccc1)c1ccc2c(c1)OCO2
The “activation” value of the first is lower: -37.8% for the first, 54% for the second.

First: O=C(COC(=O)C1CC2C=CC1C2)Nc1ccccc1 (stereo unspecified)
Second: CS(=O)(=O)N1CCc2cc(C(=O)Nc3ccccc3)ccc21
The “activation” value of the first is lower: -10.1% for the first, 17.3% for the second.

Compared with OC[C@@H]1O[C@H](n2cnc3c(SCc4ccccc4)ncnc32)[C@H](O)[C@H]1O, CC(C)NC(=O)CSc1ccccc1C(=O)NCc1ccc2c(c1)OCO2 is lower in “activation” value: 0% for the first, -1.15% for the second.

First: CCN(C(=O)c1sc2cc(OC)ccc2c1Cl)c1ccccc1
Second: O=C(NCc1ccco1)c1sc2cccc(F)c2c1Cl
The “activation” value of the first is lower: -24.9% for the first, 60.2% for the second.

First: C=C1C=C(C(F)F)n2ncc(C(=O)NCCc3ccccc3OC)c2N1
Second: COc1ccc(Cn2c(C)c(C)c(C#N)c2NC(=O)Nc2ccc(F)cc2)cc1
The “activation” value of the first is lower: -8.16% for the first, 0% for the second.

First: c1csc(-c2nnc(COc3ncnc4sccc34)o2)c1
Second: CCOc1ncccc1C(=O)Nc1ccc2c(c1)OCCO2
The “activation” value of the first is higher: -5.83% for the first, -13.2% for the second.

Compared with CNC(=O)c1nnc(Cc2ccc(Cl)cc2)o1, Cc1ccc(C(=O)NNC2=Nc3cc([N+](=O)[O-])ccc3OC2)cc1 is lower in “activation” value: 27.6% for the first, -41.7% for the second.

First: COc1ccc(OCc2n[nH]c(=S)n2N)cc1
Second: CCOC(=O)C1CCCN(CC(=O)Nc2cc(C)c3c(=O)oc4ccccc4c3n2)C1 (stereo unspecified)
The “activation” value of the first is higher: 2.71% for the first, 2.55% for the second.

Compared with Cc1ccc(S(=O)(=O)NCC(=O)Nc2ccc3c(c2)OCCO3)cc1, O=C(Nc1cccc(Cl)c1N1CCOCC1)c1ccc2c(c1)OCCO2 is higher in “activation” value: 0% for the first, 0.06% for the second.

Going from O=CN1CCN(C(=O)c2ccc3c(c2)OCO3)CC1 to COCCn1c(SCC(=O)c2cc(C)ccc2C)nc2cc(C(=O)NC3CCCC3)ccc2c1=O, the “activation” value rises from 5.32% to 8.48%.

Going from CCCCC(CCCC)c1ccc(C=Nc2ccc(/C=C/c3ccnc4ccccc34)cc2)cc1 to N#Cc1ccc[n+](CC(=O)c2ccc(O)c(O)c2)c1, the “activation” value rises from 11% to 16.7%.

For CC(C)(C)C1CCC(C(=O)NCC(c2cccs2)N2CCOCC2)CC1 (stereo unspecified), the “activation” value was -16.4%.

For CC(=O)Nc1cccc(-c2cnc3ccccc3n2)c1, the Potency was 3.98 µM (active).
In the case of COc1ccc(NCCc2ccccn2)cc1, the Potency was 12.6 µM (active).
In the case of CCCCCCOC(=O)NCC(O)c1ccccc1 (stereo unspecified), the Potency was 2.82 µM (active).
In the case of CCC(C)c1ccc(NC(=S)N2CCCC2)cc1 (stereo unspecified), the Potency was 12.6 µM (active).
For COc1ccc(-c2onc3ccc(C(C)=O)cc23)cc1, the Potency was 8.91 µM (active).
For CCc1ccc(NC(=O)Nc2ccncc2)cc1, the Potency was 10 µM (active).
In the case of CCCNC(=O)c1c(Cl)cnn1-c1ccc(C)cc1, the Potency was 10 µM (active).
In the case of COc1ccc2c(c1)O/C(=C\c1ccccc1O)C2=O, the Potency was 12.6 µM (active).
In the case of Fc1ccccc1COc1cccc2cccnc12, the Potency was 7.94 µM (active).
With Cc1ccc(-c2ccc(C3=CC(=O)CC(C)(C)C3=O)cc2)cc1 the Potency was 2.24 µM (active).
For COc1ccc(C2=NN(C(C)=O)C(c3ccccc3)C2)cc1 (stereo unspecified), the Potency was 11.2 µM (active).
With CC(C)c1ccc(NC(=S)NC2CC3C=CC2C3)cc1 (stereo unspecified) the Potency was 4.47 µM (active).
In the case of COc1ccc2c(Cl)c(C(=O)NCc3ccco3)sc2c1, the Potency was 11.2 µM (active).
With Clc1ccc(Cc2nnc(-c3cccs3)o2)cc1 the Potency was 11.2 µM (active).
For COc1ccc(Cc2n[nH]c(=S)n2NC(=O)Nc2ccc(C)cc2)cc1, the Potency was 12.6 µM (active).
For Cc1ccc(C(=O)NNC(=O)c2ccc3c(c2)OCCO3)cc1, the Potency was 6.31 µM (active).
For O=C(Nc1ccccc1)c1ccc2c(c1)OCO2, the Potency was 10 µM (active).
In the case of CCSc1ccccc1C(=O)Nc1ccc2c(c1)OCO2, the Potency was 11.2 µM (active).
In the case of N#Cc1ccccc1NC(=O)c1ccc2c(c1)OCO2, the Potency was 3.16 µM (active).
In the case of O=C(Nc1ccccc1)c1ccc2c(c1)OCCCO2, the Potency was 12.6 µM (active).
For O=C(NCc1csc(-c2cccs2)n1)C1CC1, the Potency was 11.2 µM (active).
